Experimental data taken from PubChem BioAssay AID463173 (ICCB-Longwood Screening Facility, Harvard Medical School, 2010).
The campaign covered roughly 52,000 compounds. About 4,300 (8.3%) were called active. Only a selection was taken, and actives are over-represented in it overall. A number with no mark means an inactive call. No stated cut-off is given here; in the data, active means survival mostly below about 52% (no sharp cut-off); inactive means mostly above about 56%.

tested on: DeltatarO mutant; test: S. aureus survival, RN4220 and DeltatarO strains – OD600, teichoic acid synthesis inhibitors, primary screen (AID 463173); conditions: S. aureus RN4220 wild type/DeltatarO growth, OD600, 18 h, hits give low values, screened at 18.75 µg/mL (by protocol)

Structure (SMILES) | survival
CCN(c1ccccc1)C(CNS(=O)(=O)c1ccccc1)c1ccccc1 (centres undefined) | 71%
CCC(Sc1nc2ncccc2[nH]1)C(=O)Nc1ccccc1F (centres undefined) | 112%
CCC(=O)Nc1cccc(-c2nc3ccccc3[nH]2)c1C | 94%
CCOc1ccc(C2C(=O)N(C3CCCCCC3)CC(=O)N2Cc2ccc(F)cc2)cc1OC (centres undefined) | 117%
CN(C)CCN(C(=O)c1ccco1)c1nc2c(F)cc(F)cc2s1 | 72%
N#CSc1cnc(NC2CCCCC2)s1 | 1% (active)
Cc1ccc(OCCCCn2cnc3ccccc32)cc1 | 11% (active)
CC1CCc2c(sc(NC(=O)C3c4ccccc4Oc4ccccc43)c2C(=O)OC(C)C)C1 (centres undefined) | 47% (active)
COCCn1c(COc2ccc(Cl)cc2)nnc1SCC(=O)OC | 96%
O=C(NCCCN1CCCCC1)c1[nH]c2ccccc2c1Sc1ccc(Cl)cc1 | 7% (active)
CCOC(=O)Cn1nnc(-c2ccccc2)n1 | 95%
Cc1ccc(CNC(=O)c2cc(=O)c3cc(C)c(C)cc3o2)cc1 | 77%
CC(C)NC(=O)CSc1nnc(Cc2ccccc2)n1C | 83%
Cc1ccc(-c2noc(CNC(C)C)n2)cc1 | 77%
CCC(C(=O)OC(C)C)n1cnc2sc3c(c2c1=O)CCC(C)C3 (centres undefined) | 93%
CC(C)(C)C1CCc2c(sc(NC(=O)CCC(=O)O)c2C(=O)Nc2ccccc2C(F)(F)F)C1 (centres undefined) | -6% (active)
O=C(c1cc2c(=O)[nH]c3ccccc3c2s1)N1CCN(c2ccc(F)cc2)CC1 | 51%
COc1cccc(NC(=O)CSc2nnc(NC(=O)NC3CCCCC3)s2)c1 | 75%
CCOc1ccccc1NC(=O)C1CCCN1S(=O)(=O)c1ccc2nc(-c3ccccc3)[nH]c2c1 (centres undefined) | 50%
Cc1cccc(OCCn2c(-c3ccc(Cl)cc3)nc3ccccc3c2=O)c1C | 77%
COc1ccc(N2CCN(CC(O)COc3ccc(C(C)(C)C)cc3)CC2)cc1 (centres undefined) | 84%
COc1cc(OC)cc(N2C(=O)CSC23C(=O)Nc2ccccc23)c1 (centres undefined) | 99%
CCOc1ccccc1NS(=O)(=O)c1c(C)nc2sccn2c1=O | 63%
C#CCOc1ccc(C2C(C(=O)OC)=C(C)NC3=C2C(=O)c2ccccc23)cc1OCC (centres undefined) | 167%
Cc1ccc(Cn2c(CCNC(=O)C(C)C)nc3ccccc32)cc1 | 78%

Structure (SMILES) | survival
COc1cc(OC)c(NS(=O)(=O)c2c(C(=O)N3CCCCCC3)c(C)n(C)c2C)cc1Cl | 68%
O=C(Nc1cccc(Cl)c1)c1ccc2c(c1)CCN2S(=O)(=O)c1ccccc1 | 41% (active)
COc1ccc(-n2nc(C(=O)Nc3ccc(C(C)=O)cc3)nc2-c2ccccc2)cc1 | 49% (active)
Cn1c(=O)c2c(nc(SCC(=O)Nc3ccc(F)cc3)n2Cc2ccccc2)n(C)c1=O | 89%
CCN(CC)S(=O)(=O)c1nnc(NC(=O)COc2ccc(Cl)cc2)s1 | 87%
COc1ccccc1NC(=O)C1=C(C)NC(=S)NC1C (centres undefined) | 86%
COc1ccc(CNC(=O)CCS(=O)(=O)c2cc3c4c(c2)CCN4C(=O)CC3)cc1OC | 66%
Cc1ccc(NC(=O)CSc2nc3nccnc3c(=O)n2CCc2c[nH]c3ccccc23)cc1C | 37% (active)
CCOc1ccccc1NC(=O)NC1(C(=O)NCc2ccco2)CCCCC1 | 84%
CCn1c(=O)n(CC)c2cc(N3CCCCC3)c(NC(=O)Nc3cc(C)cc(C)c3)cc21 | 100%
COC(=O)CC1Oc2ccc(C)cc2-n2cc(-c3ccc(F)cc3)nc21 (centres undefined) | 56% (active)
CCCN(CCC)C(=O)CSc1nnc2cc(C)c3ccccc3n12 | 76%
CCc1nnc(SCc2cccc(Cl)c2)c2cc3sccc3n12 | -2% (active)
Cc1cccc(-c2nc(CCNC(=O)Cc3ccc(F)cc3)cs2)c1 | 55%
Cc1ccccc1OCC(=O)Nc1ccc2nc(SCc3ccccc3)sc2c1 | 88%
CCOC(=O)c1cccc(NS(=O)(=O)c2cc(-c3cnc(C4CC4)o3)ccc2C)c1 | 90%
CC(C)(CO)C(O)C(=O)NN (centres undefined) | 84%
Cc1nn(-c2nc3ccccc3[nH]2)c(N)c1-c1ccccc1 | 2% (active)
Cc1cc(C)cc(Oc2nc3c(c(=O)n(C)c(=O)n3C)n2Cc2ccc(F)cc2)c1 | 76%
COc1ccc(OC)c(CNC(=O)Cn2ncc3c([nH]c4ccc(C)cc43)c2=O)c1 | 92%
Cc1cccc(NC(=O)c2cc3c(=O)n4cccc(C)c4nc3s2)c1C | 65%
FC(F)(F)c1cccc(N2CCN(c3nc4ccccc4n4cnnc34)CC2)c1 | 25% (active)
CC(=O)c1ccc(NC(=O)c2cc3c([nH]c2=O)CC(c2ccccc2)CC3=O)cc1 (centres undefined) | 63%
N#Cc1ccc(-c2cccs2)nc1SCc1c(F)cccc1Cl | 36% (active)
Cc1ccc(NC(=O)c2sc3ncn(Cc4cccc(F)c4)c(=O)c3c2C)c(Br)c1 | 87%

Structure (SMILES) | survival
CCOC(=O)c1cnc2ccc(Cl)cc2c1Nc1ccc(OCC)cc1 | -5% (active)
COc1ccc(C(=O)Nc2nc3c(s2)Cc2cc(OC)ccc2-3)cc1 | 55%
CCCOc1ccc(NC(=O)CC2C(=O)N(c3ccccc3)C(=O)N2Cc2ccc(F)cc2)cc1 (centres undefined) | 17% (active)
CCN(Cc1ccccc1)C(=O)c1cc2c(s1)-c1c(C)cccc1OC2 | 55% (active)
C=CCn1c(SC)nc2c1c(=O)[nH]c(=O)n2C | 94%
N#CC1=C(N)c2ccccc2CC12CCCCC2 | 31% (active)
COc1ccccc1CNC(=O)c1cn(C)c2ccc(S(=O)(=O)N3CCC(C)CC3)cc2c1=O | 92%
O=C(Nc1c(C(=O)Nc2cccc(F)c2)oc2ccccc12)c1cc2ccccc2o1 | 35% (active)
Fc1ccccc1N1CCN(c2nnc(C(F)(F)F)c3nnn(Cc4ccccc4)c23)CC1 | 78%
COc1ccc(-c2nc3ccccc3o2)cc1NC(=O)c1ccc(N2CCC(C)CC2)c([N+](=O)[O-])c1 | 66%
Cc1ccccc1OCC(=O)N1CCC(c2nc3ccccc3s2)CC1 | 51%
COC(=O)c1ccc(Nc2nc(-c3ccc(C)cc3)nc3ccccc23)cc1 | 9% (active)
Cc1cccc(N2CCN(C(=O)CN3C(=O)CSc4c3c(C)nn4-c3ccccc3)CC2)c1C | 83%
O=C(c1ccc(Cl)cc1)N1CCC(c2nc3ccccc3o2)CC1 | 79%
CCOc1ccc(NC(c2ccc(Cl)cc2)c2nnc(-c3cccc(F)c3)o2)cc1 (centres undefined) | 90%
COc1ccc(N2CCN(C(CNC(=O)C(=O)NCc3cccnc3)c3cccnc3)CC2)cc1 (centres undefined) | 102%
Cc1ccc(NC(=O)CSCc2cc(=O)c3ccccc3[nH]2)c(C)c1 | 116%
CCC(=O)c1cc2c(cc1NC(=O)c1ccccc1F)OCCO2 | 68%
Cc1ccc(CNc2oc(-c3ccc(COc4ccc(C)cc4)o3)nc2C#N)cc1 | 65%
Cc1oc(-c2ccc(Cl)cc2)nc1CN1CCC(C(=O)NCCCN2CCN(c3cccc(Cl)c3)CC2)CC1 | 42% (active)
CCOc1ccccc1CNC(=O)c1cnc2sc(N3CCOCC3)nn2c1=O | 67%
CCOCCn1ccc2c(OCC(=O)Nc3cccc(F)c3)cccc2c1=O | 91%
CCOC(=O)C1=C(CN2CCN(c3ccc(Cl)cc3)CC2)NC(=O)NC1c1ccc(F)cc1 (centres undefined) | 70%
O=C(Nc1ccc2oc(-c3cccnc3)nc2c1)c1ccc(-c2ccc(OC(F)(F)F)cc2)o1 | 79%
O=C(Cn1ncc2c3ccccc3n(Cc3cccc(Cl)c3)c2c1=O)NCCC1=CCCCC1 | 90%

Structure (SMILES) | survival
Cc1ccc(NC(=O)Cc2ccc(NC(=O)N3CCCCc4ccccc43)cc2)cc1Cl | 93%
COc1ccc(CCNC(=O)Cn2c(=O)c3cccn3c3ccc(F)cc32)cc1OC | 72%
CC(Nc1ccc(-c2nc(-c3ccco3)no2)cc1[N+](=O)[O-])c1ccccc1 (centres undefined) | 100%
Cc1cccc(CNC(=O)c2ccc3c(c2)N(C)C(=O)C2CCCCN32)c1 (centres undefined) | 0% (active)
CC(C)(C)OC(=O)N1CCC(c2c(C(=O)NCc3ccco3)cnn2-c2ccc(F)cc2F)CC1 | 83%
O=C(CS(=O)(=O)Cc1ccccc1)Nc1ccc2c(c1)OCO2 | 69%
COc1cccc(Cn2nnc(C(=O)NCc3ccc(Cl)cc3Cl)c2N)c1 | 71%
COc1ccccc1OCC(=O)N(Cc1ccco1)Cc1ccccc1F | 64%
Cc1cccc(CC(=O)Nc2cccc(-c3nc4cccnc4s3)c2)c1 | 93%
CCOC(=O)c1ccc(N2C(=O)Cc3cc(OCC)c(OCC)cc3C2c2ccccc2)cc1 (centres undefined) | 117%
COc1cccc(NC(=O)Cn2c(=O)n(CC(=O)NCc3ccc(C)cc3)c(=O)c3sccc32)c1 | 77%
Cc1ccc(C(=O)N2CC(=O)NC(=O)C2)cc1 | 83%
Cc1ccc(F)cc1NC(=O)CCSc1nc(-c2ccco2)cc(C(F)(F)F)n1 | 48%
CCN1c2ccccc2-c2nc(SCC(=O)Nc3cc(C)c(Cl)cc3OC)ncc2S1(=O)=O | 91%
CCN(c1ccc(OC)cc1)S(=O)(=O)c1nnc(NC(=O)c2ccccc2Cl)s1 | 46% (active)
O=C(Nc1nc2n(n1)C(c1ccccc1)C=C(c1ccccc1)N2)c1ccccc1 (centres undefined) | 109%
NC(=O)CSc1nnc(Cn2cnc3ccccc32)o1 | 79%
Cc1oc(-c2ccc(C(=O)NCc3ccccc3)cc2)nc1CS(=O)(=O)c1ccccc1 | 88%
CCCCn1c(=O)c2oc3ccccc3c2n(CC(=O)Nc2cccc(Cl)c2C)c1=O | 52%
COc1ccccc1NC(=O)CSc1ncc2c(n1)-c1ccccc1N(Cc1ccccc1C)S2(=O)=O | 101%
O=c1c2ccccc2n(Cc2ccccc2Cl)c(=O)n1CCc1ccccc1 | 60%
Cc1cc(C)cc(NC(=O)c2cnn(-c3ccc(C)c(C)c3)c2C2CCNCC2)c1 | 78%
Cc1nc2ccc(S(=O)(=O)NC(C(=O)NCc3ccccc3Cl)C(C)C)cc2s1 (centres undefined) | 102%
Cc1ccc2c(=O)cc(C(=O)Nc3sc4c(c3C(=O)NCc3ccccc3)CCCC4)oc2c1C | 89%
